Active and inactive are the calls of the source. Rule for the calls: active = hit-call score of the fitted dose curve at least 0.9, where 1 is the maximum; inactive = score below 0.9.
Columns and labels:
[1] = ATG_CRE_CIS: Attagene CIS-FACTORIAL HepG2 Assay for human cAMP Responsive Element (CRE) binding protein 3 (AID 2282926); details: HepG2 CRE cis-reporter, Attagene multiplexed mRNA; actives raise or lower the signal
Summary of the method: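 We dosed HepG2 cells bearing multiple cis-promoter reporter units for 24 h and measured reporter mRNA by RT-PCR with capillary electrophoresis detection. Bidirectional concentration-response fitting used DMSO as negative control.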

[2] = molecular target: CCAAT/enhancer-binding protein beta (Homo sapiens) (UniProt P17676); assay: ATG_C_EBP_CIS: Attagene CIS-FACTORIAL HepG2 Assay for human CCAAT/Enhancer Binding Protein (C/EBP) beta (AID 2282927); details: HepG2 Attagene cis-factorial transcription factor reporter; actives raise or lower the signal
Summary of the method: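 Transiently transfected HepG2 (MRTU library, endogenous TF-driven promoters); 24 h dosing; total RNA → oligo(dT) RT → PCR → 6-FAM primer extension → HpaI digest → CE; fit bidirectionally vs DMSO.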

[3] = ATG_CMV_CIS: Attagene CIS-FACTORIAL HepG2 Assay for human CMV (Internal Marker) (AID 2282928); details: HepG2 CMV promoter reporter, transcription factor profiling; actives raise or lower the signal;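 note: endpoint acts as a background internal control marker rather than a target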
Summary of the method: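 CMV internal-marker background readout in transiently transfected HepG2 cells bearing cis-regulated reporter units. Reporter mRNA is measured 24 h after dosing by RT-PCR and capillary electrophoresis, with bidirectional fitting against DMSO.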

[4] = ATG_DR4_LXR_CIS: Attagene CIS-FACTORIAL HepG2 Assay for human Liver X Receptor (LXR), DR4 submotif (AID 2282929); details: HepG2 Attagene DR4 cis-reporter, mRNA transcription; actives raise or lower the signal
Summary of the method: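 HepG2 cells were transiently transfected with multiple cis-regulated reporter units and dosed for 24 hours. The DR4 reporter mRNA was quantified by RT-PCR, 6-FAM labelling and capillary electrophoresis. Bidirectional fits used DMSO as baseline.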

[5] = molecular target: Aryl hydrocarbon receptor (Homo sapiens) (UniProt P35869); assay: ATG_Ahr_CIS: Attagene CIS-FACTORIAL HepG2 Assay for human Aryl Hydrocarbon Receptor (Ahr) (AID 2282930); details: HepG2 AhR cis-factorial reporter transcription; actives raise or lower the signal
Summary of the method: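 Read-out: reporter mRNA quantified by RT-PCR with fluorescent primer extension and capillary electrophoresis. Human HepG2 liver cells carried transfected cis-promoter reporter units and were exposed to chemical for 24 h; gain or loss fitted relative to DMSO.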

[6] = ATG_AP_1_CIS: Attagene CIS-FACTORIAL HepG2 Assay for human Activator Protein 1 (AP-1) (AID 2282931); details: HepG2 Attagene cis-factorial AP-1 reporter mRNA; actives raise or lower the signal
Summary of the method: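 HepG2 cells transiently transfected with cis-element-driven reporter transcription units, dosed for 24 hours. Reporter mRNA measured by RT-PCR, 6-FAM labelling, HpaI digestion and capillary electrophoresis. Bidirectional fitting against DMSO baseline.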

[7] = ATG_AP_2_CIS: Attagene CIS-FACTORIAL HepG2 Assay for human Activator Protein 2 (AP-2) (AID 2282932); details: HepG2 AP-2 cis-reporter, Attagene transcription factor profiling; actives raise or lower the signal
Summary of the method: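 Multiplexed mRNA reporter assay in HepG2: cis-regulated units report endogenous factor activity after 24 h treatment. Fluorescence from capillary electrophoresis of RT-PCR products gives the signal, with DMSO as baseline.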

[8] = ATG_BRE_CIS: Attagene CIS-FACTORIAL HepG2 Assay for human Bone Morphogenetic Protein (BMP) Response Element (BRE) (AID 2282933); details: HepG2 BMP response element reporter, Attagene transcription factor profiling; actives raise or lower the signal
Summary of the method: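 HepG2 cells transiently transfected with CIS reporter units (endogenous TF activity, BMP response element), dosed 24 h. Reporter mRNA quantified by RT-PCR, fluorescent labelling and capillary electrophoresis; bidirectional fit vs DMSO baseline.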

[9] = molecular target: Retinoic acid receptor alpha (Homo sapiens) (UniProt P10276); assay: ATG_DR5_RAR_CIS: Attagene CIS-FACTORIAL HepG2 Assay for human Retinoic Acid Receptor Alpha (RARE), DR5 submotif (AID 2282934); details: HepG2 Attagene cis-factorial RARE DR5 reporter, mRNA; actives raise or lower the signal;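 for AC50: reporter responds to endogenous RAR alpha beta and gamma in HepG2 not RARA alone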
Summary of the method: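 Read-out: DR5-driven reporter transcript measured by RT-PCR, 6-FAM primer extension, HpaI digest and capillary electrophoresis. Human HepG2 liver cells carry transiently transfected cis-element reporter constructs; dosing lasts 24 h. Gain or loss of signal fitted against DMSO baseline.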

[10] = molecular target: Transcription factor E2F1 (Homo sapiens) (UniProt Q01094); assay: ATG_E2F_CIS: Attagene CIS-FACTORIAL HepG2 Assay for human E2F Transcription Factor 1 (AID 2282935); details: HepG2 Attagene cis-reporter, E2F reporter RNA transcripts; actives raise or lower the signal
Summary of the method: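 Measures reporter transcript levels via RT-PCR with capillary electrophoresis detection in HepG2 cells harboring cis-regulated reporter units; 24 h post-dose; bidirectional curve fitting with DMSO as baseline.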

[11] = ATG_E_Box_CIS: Attagene CIS-FACTORIAL HepG2 Assay for human Enhancer Box (E-box) (AID 2282936); details: HepG2 E-box cis-reporter transcription, actives raise or lower the signal
Summary of the method: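 First, HepG2 cells receive multiple cis-regulated reporter constructs by transient transfection. Next, chemicals are applied for 24 h. Finally, reporter mRNA is quantified via RT-PCR and capillary electrophoresis, with DMSO as baseline.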

[12] = ATG_M_61_CIS: Attagene CIS-FACTORIAL HepG2 Assay for M61 Transcription Factor (Internal Marker) (AID 2282937); details: HepG2 Attagene CIS-FACTORIAL M61 internal marker reporter; actives raise or lower the signal
Summary of the method: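 HepG2 cells transiently transfected with multiplexed cis-promoter reporter units reporting endogenous transcription factor activity, measured 24 h after dosing. Reporter mRNA quantified by RT-PCR and capillary electrophoresis; bidirectional fit against DMSO baseline.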

[13] = ATG_EGR_CIS: Attagene CIS-FACTORIAL HepG2 Assay for human Early Growth Response 1 (EGR1) (AID 2282938); details: HepG2 Attagene CIS-FACTORIAL EGR reporter mRNA; actives raise or lower the signal
Summary of the method: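 HepG2 cells transiently transfected with cis-element-driven multiplexed reporter units, dosed for 24 h. EGR1-element reporter mRNA quantified by RT-PCR, 6-FAM labelling, HpaI digestion and capillary electrophoresis; bidirectional fit versus DMSO.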

[14] = ATG_M_19_CIS: Attagene CIS-FACTORIAL HepG2 Assay for M19 Transcription Factor (Internal Marker) (AID 2282939); details: HepG2 Attagene CIS-FACTORIAL M19 internal marker reporter; actives raise or lower the signal
Summary of the method: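 HepG2 cells transiently transfected with cis-regulated multiplexed reporter units, dosed 24 h. Reporter mRNA quantified by RT-PCR and capillary electrophoresis; internal background marker fitted bidirectionally versus DMSO.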

[15] = molecular target: Hepatocyte nuclear factor 3-beta (Homo sapiens) (UniProt Q9Y261); assay: ATG_FoxA2_CIS: Attagene CIS-FACTORIAL HepG2 Assay for human Forkhead box A2 (FOXA2) (AID 2282942); details: HepG2 cis-reporter transcription factor activity, 24 h; actives raise or lower the signal
Summary of the method: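 HepG2 transiently transfected with a multiplexed cis-promoter reporter library read endogenous FOXA2 activity. After 24 h compound exposure, reporter mRNA was quantified by RT-PCR, HpaI digestion and capillary electrophoresis. Bidirectional fit against DMSO.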

[16] = ATG_FoxO_CIS: Attagene CIS-FACTORIAL HepG2 Assay for human Forkhead box O (FoxO) (AID 2282943); details: HepG2 Attagene cis-reporter, FoxO element, mRNA; actives raise or lower the signal
Summary of the method: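 Read-out: fluorescence of 6-FAM-labelled reporter cDNA fragments resolved by capillary electrophoresis. Transiently transfected HepG2 cells were dosed for 24 h; activity fitted in both directions relative to DMSO controls.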

[17] = ATG_GATA_CIS: Attagene CIS-FACTORIAL HepG2 Assay for human GATA Binding Protein (AID 2282944); details: HepG2 GATA cis-element reporter, Attagene multiplex mRNA; actives raise or lower the signal
Summary of the method: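 HepG2 cells transiently transfected with multiplexed cis-element reporter units measure endogenous GATA activity; after 24 h compound exposure, reporter mRNA quantified by RT-PCR and capillary electrophoresis. Changes fitted in both directions vs DMSO.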

[18] = ATG_GLI_CIS: Attagene CIS-FACTORIAL HepG2 Assay for human Zinc Finger Protein GLI1 (AID 2282945); details: HepG2, Attagene cis-factorial reporter mRNA, GLI element; actives raise or lower the signal
Summary of the method: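 Transiently transfected HepG2 cells report endogenous transcription factor activity via cis-element-driven reporter units. After 24 h compound exposure, reporter mRNA was measured by RT-PCR with capillary electrophoresis; bidirectional fitting against DMSO baseline.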

[19] = ATG_Ets_CIS: Attagene CIS-FACTORIAL HepG2 Assay for human Erythroblast Transformation Specific (ETS) (AID 2282941); details: HepG2 ETS cis-reporter transcription, actives raise or lower the signal
Summary of the method: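 HepG2 cells transfected with multiple cis-regulated reporter units measuring endogenous ETS-driven transcription, 24 h after dosing. Reporter mRNA quantified by RT-PCR with capillary electrophoresis; bidirectional fit relative to DMSO.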

[20] = ATG_ERE_CIS: Attagene CIS-FACTORIAL HepG2 Assay for Estrogen Response Element (ERE) (AID 2282940); details: HepG2 ERE cis-reporter, Attagene RNA transcript; actives raise or lower the signal
Summary of the method: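 HepG2 cells transiently transfected with multiplexed cis-element reporter units, measuring endogenous transcription factor activity; ERE reporter mRNA quantified after 24 h exposure by RT-PCR, fluorescent labelling, HpaI digestion and capillary electrophoresis. Bidirectional change versus DMSO.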

Measured: AC50

Transcription factor E2F1 (Homo sapiens), sequence (Q01094 whole entry, looked up): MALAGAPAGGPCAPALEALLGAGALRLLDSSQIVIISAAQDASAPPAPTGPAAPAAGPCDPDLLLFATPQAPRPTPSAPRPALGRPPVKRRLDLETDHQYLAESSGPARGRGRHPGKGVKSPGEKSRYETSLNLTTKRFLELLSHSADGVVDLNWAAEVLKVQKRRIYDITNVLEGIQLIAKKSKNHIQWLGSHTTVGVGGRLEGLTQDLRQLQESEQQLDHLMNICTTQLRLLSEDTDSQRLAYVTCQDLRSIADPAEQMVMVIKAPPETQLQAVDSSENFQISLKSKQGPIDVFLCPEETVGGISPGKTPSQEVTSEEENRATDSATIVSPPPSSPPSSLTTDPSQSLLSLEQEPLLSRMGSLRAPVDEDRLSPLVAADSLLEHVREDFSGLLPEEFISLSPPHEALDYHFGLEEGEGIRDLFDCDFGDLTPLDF
Hepatocyte nuclear factor 3-beta (Homo sapiens), sequence (Q9Y261 whole entry, looked up): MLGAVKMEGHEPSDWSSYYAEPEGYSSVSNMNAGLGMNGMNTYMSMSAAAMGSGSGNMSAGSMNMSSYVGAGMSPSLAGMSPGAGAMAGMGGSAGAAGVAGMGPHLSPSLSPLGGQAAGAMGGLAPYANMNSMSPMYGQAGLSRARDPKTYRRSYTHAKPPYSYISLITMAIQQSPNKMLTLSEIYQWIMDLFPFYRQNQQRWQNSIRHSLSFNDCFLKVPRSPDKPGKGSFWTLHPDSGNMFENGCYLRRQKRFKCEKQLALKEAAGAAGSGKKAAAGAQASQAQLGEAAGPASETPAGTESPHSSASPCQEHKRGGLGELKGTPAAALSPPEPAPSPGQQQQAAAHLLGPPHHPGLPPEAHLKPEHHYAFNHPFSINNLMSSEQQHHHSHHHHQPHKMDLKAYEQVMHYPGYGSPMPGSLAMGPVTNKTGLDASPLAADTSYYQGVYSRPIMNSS
Retinoic acid receptor alpha (Homo sapiens), sequence (P10276 whole entry, looked up): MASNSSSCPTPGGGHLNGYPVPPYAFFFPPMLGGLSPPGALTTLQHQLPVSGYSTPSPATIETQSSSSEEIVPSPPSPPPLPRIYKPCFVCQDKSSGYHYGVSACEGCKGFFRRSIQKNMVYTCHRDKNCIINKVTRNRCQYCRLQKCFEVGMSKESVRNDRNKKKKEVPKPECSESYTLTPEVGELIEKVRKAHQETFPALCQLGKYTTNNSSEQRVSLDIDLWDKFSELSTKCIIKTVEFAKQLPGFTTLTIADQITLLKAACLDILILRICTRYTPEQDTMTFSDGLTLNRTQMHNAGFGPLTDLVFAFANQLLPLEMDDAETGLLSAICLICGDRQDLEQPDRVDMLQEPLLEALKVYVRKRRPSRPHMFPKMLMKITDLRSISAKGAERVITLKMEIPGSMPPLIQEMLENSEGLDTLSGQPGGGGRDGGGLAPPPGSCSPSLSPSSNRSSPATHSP
Aryl hydrocarbon receptor (Homo sapiens), sequence (P35869 whole entry, looked up): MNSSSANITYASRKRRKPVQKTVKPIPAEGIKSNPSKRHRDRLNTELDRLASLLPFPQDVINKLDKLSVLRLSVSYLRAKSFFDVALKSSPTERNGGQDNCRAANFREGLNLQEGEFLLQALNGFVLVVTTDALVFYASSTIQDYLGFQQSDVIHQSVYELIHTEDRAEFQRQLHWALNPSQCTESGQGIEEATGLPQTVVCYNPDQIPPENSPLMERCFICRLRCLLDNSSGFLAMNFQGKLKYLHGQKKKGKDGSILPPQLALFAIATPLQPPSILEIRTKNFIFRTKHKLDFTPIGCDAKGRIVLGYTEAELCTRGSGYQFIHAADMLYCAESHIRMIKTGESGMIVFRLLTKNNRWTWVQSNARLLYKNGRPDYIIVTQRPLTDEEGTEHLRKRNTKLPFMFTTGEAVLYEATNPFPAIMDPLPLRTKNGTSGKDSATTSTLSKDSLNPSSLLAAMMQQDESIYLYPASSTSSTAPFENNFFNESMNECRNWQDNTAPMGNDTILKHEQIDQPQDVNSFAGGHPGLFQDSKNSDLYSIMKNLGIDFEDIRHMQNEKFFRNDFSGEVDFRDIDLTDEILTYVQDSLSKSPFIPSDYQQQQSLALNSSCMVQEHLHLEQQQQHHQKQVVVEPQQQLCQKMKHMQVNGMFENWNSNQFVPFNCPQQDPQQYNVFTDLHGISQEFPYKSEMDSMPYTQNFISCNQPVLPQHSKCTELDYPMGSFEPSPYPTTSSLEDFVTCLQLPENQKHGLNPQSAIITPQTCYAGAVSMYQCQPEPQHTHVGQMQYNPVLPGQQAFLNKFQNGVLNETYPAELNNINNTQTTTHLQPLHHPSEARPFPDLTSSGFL
CCAAT/enhancer-binding protein beta (Homo sapiens), sequence (P17676 whole entry, looked up): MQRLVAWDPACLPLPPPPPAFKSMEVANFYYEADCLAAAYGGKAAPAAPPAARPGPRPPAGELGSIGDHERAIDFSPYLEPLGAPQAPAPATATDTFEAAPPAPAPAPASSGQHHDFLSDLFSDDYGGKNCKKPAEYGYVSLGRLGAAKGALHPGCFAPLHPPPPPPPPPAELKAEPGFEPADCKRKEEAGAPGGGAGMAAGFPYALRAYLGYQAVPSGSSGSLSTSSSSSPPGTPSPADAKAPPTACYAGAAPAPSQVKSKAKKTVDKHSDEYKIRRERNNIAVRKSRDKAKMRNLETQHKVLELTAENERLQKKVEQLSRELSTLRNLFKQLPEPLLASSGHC

O=C(Nc1ccc([N+](=O)[O-])cc1)Nc1ccc([N+](=O)[O-])cc1 (tested in a mixture with another compound)
active: [5] 35.1 µM
not listed: [19] | [20]
inactive: all other assays above

OCC#CCO
not listed: [17] | [20]
inactive: all other assays above

CN(C)c1ccncc1
not listed: [12]
inactive: all other assays above

CC(C)CCCCCCCCCCCCCCC(=O)O
active: [9] 54.2 µM
not listed: [19] | [20]
inactive: all other assays above
